PLK1 PBD inh: blocks phosphopeptide binding to human PLK1 polo-box domain; P53350; Plk1 PBD binding of FITC phosphopeptide, fluorescence polarization; Potency, µM, without a hit: max response, negative = inhibition, usual class: inhibitors; hit rate 2.8% among 360,000; AID 720504; further: series mostly up to about 57 µM; on the % scale 0 is the no-effect control and ±100 the full control effect; nearly all actives have a fitted effect of over 65% in size
G9a block: G9a (human) methyltransferase inhibition; Q96KQ7; G9a H3K9 monomethylation, AlphaScreen, 2 h; Potency, µM (series often up to 102 µM), without a hit: top-dose activity, negative = inhibition, usual class: inhibitors; hit rate 8.8% among 350,000; AID 504332; further: on the % scale 0 is the no-effect control and ±100 the full control effect; nearly all actives have a fitted effect of over 75% in size
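Using a bead-based AlphaScreen, monomethylated H3K9 product from 2 h room-temperature reactions (G9a 20 nM, peptide 500 nM, SAM 20 uM) was detected with 0.5 ug/mL rabbit anti-H3K9me1 antibody.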
JMJD2A Tudor: inhibitors of human JMJD2A Tudor domain. hit rate 4.4% among 390,000. O75164. Potency, µM (highest dose often 114 µM), without a hit: at the highest dose activity change, negative = inhibition, most hits filed as inhibitors. AlphaScreen JMJD2A-Tudor / H3K4me3 peptide binding; further: on the % scale 0 is the no-effect control and ±100 the full control effect; nearly all actives have a fitted effect of over 50% in size
BAZ2B inh: BAZ2B (human) inhibition | Potency, µM (top dose mostly 114 µM), inactives show at the top dose activity change, negative = inhibition, hits mostly inhibitors | Q9UIF8 | AID 504333 | AlphaScreen BAZ2B-H3K14Ac peptide displacement | hit rate 4.4% among 360,000; further: on the % scale 0 is the no-effect control and ±100 the full control effect; nearly all actives have a fitted effect of over 60% in size
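BAZ2B 50 nM plus b-H3(5-23)K14Ac 50 nM, PBS pH 7.4/0.01% Tween-20, 30 min RT; compound added (max 110 uM), 30 min RT; streptavidin donor/Ni-chelate acceptor beads 10 ug/mL final, 20 min dark; AlphaScreen read.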
HP1b binding inh: inhibitors of HP1-beta chromodomain binding to methylated histone tails; AlphaScreen HP1-beta / biotin-H3K9me3 peptide binding; hit rate 0.56% among 390,000; Potency, µM (series often up to 114 µM), inactives show top-dose activity change, negative = inhibition, hits mostly inhibitors; AID 540317; P83916; further: nearly all actives have a fitted effect of over 70% in size
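AlphaScreen: HP1-beta (50 nM) preformed 30 min with biotin-H3(1-18)K9me3 peptide (50 nM) in PBS pH 7.4, 0.01% Tween-20. Compound added for 30 min at RT, then streptavidin donor/nickel chelate acceptor beads (10 ug/mL) for 30 min.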
VDR inhibitor: blocks the human vitamin D receptor | hit rate 0.93% among 400,000 | Potency, µM, inactives show max response, negative = inhibition, usual class: inhibitors | P11473 | VDR-SRC2-3 peptide fluorescence polarization, 2 h; further: on the % scale 0 is the no-effect control and ±100 the full control effect
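Fluorescence polarization assay of small-molecule disruption of VDR binding to coregulator peptide SRC2-3. Compounds and controls pin-transferred, then read after 2 h incubation at ambient room temperature.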
Active calls of the source: *; ? = inconclusive; / = not tested or not shown; [ ] = dose if it differs, or a comment. Hits are enriched below; roughly 11% of the tested compounds scored in any of these assays. The call rests on the fitted dose curve; in most records, active means well fitted curve in the direction sought with a large enough effect; inconclusive means small, poorly fitted or top-dose-only effect, or another doubt; inactive means no such curve, though single readings can be large; an effect the other way counts as inactive or inconclusive. Potency means the concentration at half of the fitted maximal effect.

SMILES	PLK1 PBD inh	G9a block	JMJD2A Tudor	BAZ2B inh	HP1b binding inh	VDR inhibitor
Cc1cccc2nc(CSc3nnnn3-c3ccccc3)cn12	-27.1%	-11.6%	-26.7%[57.1 µM]	-1.9%	60.8%	8.5%
COc1ccc(NC(=O)/C(=C\c2ccco2)NC(=O)c2ccco2)cc1	-6.8%	?	-12.1%	-2.9%	-16.3%	6.1%
CN(C)S(=O)(=O)c1cccc(-n2sc3ccccc3c2=O)c1	1.19µM*	-127.9%	14.1µM*	4.47µM*	-12.3%	31.6µM*
CC(=O)Nc1ccc(NC(=O)CSc2nccn2Cc2ccc(Cl)cc2)cc1	-5.1%	4.7%	-25.9%	?	8.7%	8.2%
CCOC(=O)c1cccc(NC(=O)CCn2cccc2)c1	-13.6%	39.8µM*	-34.1%	?	-4.1%	22.1%
COc1cc(NC(=O)NCCN2CCN(c3ccc(Cl)cc3)CC2)ccc1C	-3.2%	?	-33.0%	?	-18.6%	7.1%
Oc1c(/C=N/Nc2cccc3cccnc23)ccc2ccccc12	-5.4%	?	-22.2%	-1.0%	39.5%	2.1%
Cc1ccc(S(=O)(=O)N2CCC(=O)c3ccccc32)cc1	-5.7%	/	/	/	/	/
CCCCc1ccc(S(=O)(=O)NCCCN2CCCC2=O)cc1	2.8%	/	-7.3%	4.3%	17.3%	14.4%
Cc1ccc(S(=O)(=O)O/N=C2/CCCc3occc32)cc1	-9.0%	50.1µM*	?	-36.6%	5.8%	13.0%
CSCC[C@@H](Nc1nc(-c2ccccc2)nc2c1oc1ccccc12)C(=O)O	-9.8%	7.7%[12.7 µM]	-19.7%	-3.2%	16.3%	-4.8%
Cc1cccc(Nc2nnc(SCC(=O)c3ccc(O)cc3O)s2)c1	-27.1%	44.7µM*	-26.7%	-4.6%	38.3%	9.7%
COCCNC(=O)C1CCCN(C(=O)c2ccc(F)c(C)c2)CC1 (stereo unspecified)	-0.6%	/	/	/	/	/
Cc1cccc2cc3c(N)c(C(=O)N4CCc5ccccc54)sc3nc12	0.8%	1.41µM*	-21.7%	-6.8%	24.6%	-6.8%
COC(=O)c1ccc(CSc2nc3c([nH]c4ccccc43)c(=O)n2-c2ccc(F)cc2)o1	/	20.8%[59 µM]	-10.0%	3.7%	24.2%[57 µM]	-0.6%
CCCCCCC1(C)NC(=S)N(c2ccccc2)N1 (stereo unspecified)	18.9µM*	14.1µM*	?	/	?	?
CSCCNC(=O)C1(C)CCN1C(=O)C/C=C/c1ccccc1 (stereo unspecified)	-8.2%	/	/	/	/	/
CCN(C/C=C/c1ccccc1OC)Cc1ccccc1	-21.6%	/	20µM*	?	?	9.8%
COc1ccc(-n2nnnc2SCC(=O)NCc2ccco2)cc1OC	-12.4%	50.1µM*	-22.5%	?	5.1%	9.1%
Cc1ccc(N2CCN(/N=C/c3ccccc3)CC2)cc1	-4.9%	2.4%	-26.4%	-36.7%	13.1%	7.0%
COc1ccccc1C(=O)N/C(=C/c1ccco1)C(=O)Nc1cccc(C(=O)O)c1	-4.3%	?	79.4µM*	?	3.5%	-15.2%
Cc1ccc(S(=O)(=O)NCCOC(=O)Nc2sc(=S)n(C)c2C)cc1	?	31.6µM*	-9.4%	?	?	-11.1%
CCC(=O)N1CCc2cc(Br)cc(S(=O)(=O)N3CCN(c4ccccc4OC)CC3)c21	/	10.7%[59 µM]	4.1%	1.2%	39.6%	-26.9%
S=c1nc(C23CC4CC(CC(C4)C2)C3)[nH][nH]1	?	-126.8%[59 µM]	3.55µM*	-5.7%	-30.9%	-13.7%
O=C(CSc1ccc2ccccc2c1)Nc1ncccn1	2.5%	44.7µM*	-6.8%	-1.7%	32.2%	-5.4%
SMILES	PLK1 PBD inh	G9a block	JMJD2A Tudor	BAZ2B inh	HP1b binding inh	VDR inhibitor
CCSc1nnc([C@H](Cc2ccccc2)NC(=O)OC(C)(C)C)o1	-7.8%	-1.1%[59 µM]	-11.9%	3.8%	15.9%	-9.6%
O=c1c2c3c(sc2n2c(=S)[nH]nc2n1-c1ccccc1)CCC3	-26.0%	/	3.16µM*	-1.7%	3.7%	-12.6%
COc1cc(CNCCCN2CCOCC2)cc(Br)c1OCc1ccc(Cl)cc1	1.2%	?	-22.6%	3.7%	13.6%	-2.8%
O=C(c1ccco1)N1CCN(C(=O)c2cn(-c3ccccc3)nc2-c2ccccc2)CC1	-0.1%	-0.5%[12.7 µM]	-13.6%	6.2%	19.4%	-14.3%
O=S(=O)(CCNCc1ccco1)NC1CCCCC1	-1.4%	/	-20.9%	/	53.9%	-5.6%
Cc1ccc([N+](=O)[O-])cc1-c1[nH]c(-c2ccc(O)c(O)c2)nc1-c1ccccc1	-1.0%	?	39.8µM*	28.2µM*	-43.0%	2.6%
C=CCC[C@@H](Cc1ccc(F)cc1)C(=O)OC[C@@H](NC(=O)[C@@H](CC=C)CC(=O)N[C@H](CO)Cc1ccccc1)C(C)(C)C	-12.2%	/	-24.6%	/	20.1%	-6.2%
Cc1cc(N)n(-c2ccc(S(N)(=O)=O)cc2[N+](=O)[O-])n1	-8.1%	?	-21.8%	-24.2%	3.4%	-4.2%
COc1ccc(C2C(C(C)=O)=C(O)C(=O)N2C)c(OC)c1 (stereo unspecified)	-6.4%	44.7µM*	?	-36.6%	19.5%	19.3%
CCCCN(C)CCCNC(=O)c1ccc(N2CCCC2=O)cc1	-1.2%	30.7%[0.501 µM]	15.5%	-1.8%	30.3%	-5.3%
COc1cc(N=Nc2ccc3ccccc3c2)ccc1O	4.1%	-46.6%[12.7 µM]	39.8µM*	25.1µM*	?	0.0%
COc1ccc(CN2CCN(C(=O)c3ccc4c(c3)CCC4)CC2)cc1OC	-15.8%	/	-23.3%	/	7.2%	-19.9%
CCOc1ccc(CCNC(=O)CCc2c(C)nc3c(c(C)nn3-c3ccccc3)c2C)cc1OCC	/	7.6%[59 µM]	-1.0%	2.0%	42.3%	4.5%
Cc1ccc(NC(=S)NCC2CCN(C(C)c3ccccc3)C2)cc1 (stereo unspecified)	?	50.1µM*	-9.8%	0.3%	12.5%	91.6%
Cc1ccc(NC(=O)CC2SC(=NC3CCCCC3)NC2=O)cc1 (stereo unspecified)	-15.5%	89.1µM*	-12.4%[57.1 µM]	-1.8%	42.3%	-8.1%
CCCNC(=O)CCNC(=O)c1ccc(C(C)(C)C)cc1	-4.2%	?	-9.5%	-6.5%	9.0%	7.4%
Brc1c(CSc2nncn2-c2ccccc2)nc2sccn12	-0.9%	42.6%[59 µM]	-15.3%	39.1%	13.1%	7.9%
CCc1cc(-c2n[nH]c(C)c2-c2nc3ccccc3n2C)c(O)cc1O	0.5%	-42.4%	-32.2%	?	14.7%	-6.2%
CC(=O)Nc1ccc2c(=O)n(-c3ccccc3)sc2c1	2.38µM*	/	/	/	/	/

Bioassay records as filed in PubChem BioAssay.
